From PubChem
MCF10A rereplic = induces DNA re-replication in MCF 10a normal breast cells; MCF 10A DNA re-replication, Hoechst nuclear intensity, 48 h; Potency, µM (highest dose often 46.1 µM), without a hit: at the highest dose activity, positive = re-replication, most hits filed as activators; 350,000 compounds, 2.9% hits; also: potency is read from the fitted curve at half-maximal effect; % of control where 0% means no effect; nearly all actives have a fitted effect of over 50% in size
TDP1 cell CPT = growth inhibition of DT40 Tdp1-/-;hTDP1 cells with camptothecin (screen for TDP1 inhibitors); 420,000 compounds, 12% hits; AID 686979; Potency, µM (series often up to 46.2 µM), for inactives: top-dose activity change, negative = growth inhibition, usual class: inhibitors; chicken DT40 Tdp1-/-;hTDP1 cells + 20 nM CPT, ATP luminescence, 48 h; also: potency is read from the fitted curve at half-maximal effect; % is scaled to controls: 0 for no effect and ±100 for the full control effect; nearly all actives have a fitted effect of over 55% in size
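Chicken DT40 Tdp1-/- cells stably complemented with human TDP1 were seeded at 400 cells/well in medium containing 20 nM camptothecin, exposed to pin-transferred compounds, and grown at 37 °C for at least 48 hr. Viability was read as ATP luminescence.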
SW480 rerep = DNA re-replication induction in SW480 cells | Potency, µM (series often up to 46.1 µM), inactives show at the top dose re-replication activation, usual class: activators | SW480 DNA re-replication, Hoechst DNA content imaging, 48 h | AID 624297 | 340,000 compounds, 1.8% hits; also: potency is read from the fitted curve at half-maximal effect; % of control where 0% means no effect; nearly all actives have a fitted effect of over 55% in size
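First, 250 cells per well were seeded. Next, compound or vehicle (23 nL) was pinned in, plates sat 48 hr at 37 C. Finally Hoechst was added for 40 min before fluorescence scanning.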
BCR signal inh = inhibitors of chronic active B-cell receptor signaling; AID 493014; Potency, µM (titrated, usually from 46.1 µM), inactives show at the highest dose activity change, negative = inhibition, most hits filed as inhibitors; ABC-DLBCL IkBa-CBG/CBR reporter, luminescence ratio, 4 h; 340,000 compounds, 0.05% hits; active = well fitted inhibition curve with a large enough effect in the signal ratio, with a control signal flat, not every such curve was filed as active; inconclusive = small, poorly fitted or top-dose-only effect, or effect the other way, or a change in a side signal; the % refers to the signal ratio;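 also: potency is read from the fitted curve at half-maximal effect; plate controls were basal doxycycline-induced cells for no effect and cells given 10 µM MG132 for full effect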
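Concentration-response series (up to 46 uM) were applied to TMD8 dual-reporter cells for 4 h at 37C with doxycycline. Green/red ratio, after filter-overlap correction, defined %Activity; red signal alone was normalised to basal cells and zero luminescence.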
IL-1B inflam inh = inhibitors of inflammasome signaling (IL-1 beta secretion) | 360,000 compounds, 4.7% hits | THP-1 LPS/ATP IL-1B secretion, AlphaLISA, 16 h; active compounds read low | activity change, % at 57.5 µM | AID 743279; in the data active = activity change below about -50%; inconclusive = mostly about -30% to -49%; also: % is scaled to controls: 0 for no effect and ±100 for the full control effect
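Secreted IL-1B measured by AlphaLISA bead assay after 16 h compound exposure of THP-1 cells; compounds (final up to 57.5 uM) added 1 h before LPS (250 ng/mL) and ATP (1.25 mM) stimulation; lower signal means less secretion.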
DT40 TDP1 no CPT = qHTS for Inhibitors of human tyrosyl-DNA phosphodiesterase 1 (TDP1): qHTS in cells in absence of CPT | DT40 Tdp1-/- hTDP1 cells, no CPT, ATP luminescence, 48 h | Potency, µM (highest dose often 46.2 µM), inactives show at the highest dose activity change, negative = growth inhibition, hits mostly inhibitors | 420,000 compounds, 15% hits | AID 686978, 2013; also: potency is read from the fitted curve at half-maximal effect; % is scaled to controls: 0 for no effect and ±100 for the full control effect; nearly all actives have a fitted effect of over 55% in size
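Growth kinetics read by CellTiter-Glo luminescence after ≥48 hr at 37 °C. Cells: DT40 Tdp1-/- stably carrying human TDP1, 400 per well, compound exposure in the absence of CPT (DMSO vehicle).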
* marks the source's active call; other numbers are inactive results; [ ] = remark or other dose. Only some compounds are listed: those with a hit (about 19% of all), similar ones and a draw of the others. Unless noted, calls follow the shape of the dose curve; as a rule, active = well fitted curve in the direction sought with a large enough effect; inconclusive = small, poorly fitted or top-dose-only effect, or another doubt; inactive = no such curve, though single readings can be large; an effect the other way counts as inactive or inconclusive.

`CN(CC(=O)Nc1ccccc1Cl)C(=O)c1ccc(N2CCCCCC2)c([N+](=O)[O-])c1` gave MCF10A rereplic -8%, TDP1 cell CPT 23µM*, SW480 rerep -46%, BCR signal inh -2%, IL-1B inflam inh inconclusive and DT40 TDP1 no CPT 18µM*.
Screening CC(CCc1ccccc1)NC(=O)C1CCCN(c2nnc(-n3cccc3)s2)C1 (centres undefined) returned MCF10A rereplic 22%, TDP1 cell CPT 18µM*, SW480 rerep 2%, BCR signal inh -4%, IL-1B inflam inh -27 and DT40 TDP1 no CPT inconclusive.
CCOc1ccc(CN2C(=O)C(=O)c3cccc(C)c32)cc1OC was read as TDP1 cell CPT inconclusive and DT40 TDP1 no CPT 1.6µM*.
COc1cccc(NC(=O)Cn2nnc(-c3nc(-c4ccccc4)no3)c2N)c1 was read as TDP1 cell CPT inconclusive, BCR signal inh -29% and DT40 TDP1 no CPT 18µM*.
Screening CC[C@@H]1CC=C[C@H]2[C@H]1C(=O)N(Cc1ccccc1)[C@H]2c1ccoc1 returned MCF10A rereplic 8.2µM*, TDP1 cell CPT 16µM*, SW480 rerep 2%[9.22 µM], BCR signal inh inconclusive, IL-1B inflam inh -107* and DT40 TDP1 no CPT 15µM*.
O=C(Nc1ccn(C2CCC(CO)O2)c(=O)n1)c1ccccc1 (centres undefined) was read as TDP1 cell CPT -4%, IL-1B inflam inh -13 and DT40 TDP1 no CPT 6%.
For Cc1ccc(C(=O)NCCc2nnc3c(C(F)(F)F)cc(Cl)cn23)o1 the results were MCF10A rereplic -1%, TDP1 cell CPT -6%, SW480 rerep 3%, BCR signal inh -1%, IL-1B inflam inh inconclusive and DT40 TDP1 no CPT 30%.
Screening COc1ccc(C23CC4CC(CC(C(=O)O)(C4)C2)C3)c(F)c1 returned MCF10A rereplic 3%, TDP1 cell CPT -7%, SW480 rerep -13%, BCR signal inh inconclusive, IL-1B inflam inh 8 and DT40 TDP1 no CPT 2%.
For COc1cccc(C(=O)COc2cccc(NC(=O)c3cccc([N+](=O)[O-])c3)c2)c1 the results were MCF10A rereplic inconclusive, TDP1 cell CPT inconclusive, SW480 rerep 10%, BCR signal inh inconclusive, IL-1B inflam inh inconclusive and DT40 TDP1 no CPT 16µM*.
S=C1NCc2cncnc2N1 was read as TDP1 cell CPT -1%, IL-1B inflam inh 54 and DT40 TDP1 no CPT 6%.
COc1ccc(NC(=O)c2sc3nc4c(c(-c5ccc(OC)cc5)c3c2N)C(=O)CC(C)(C)C4)cc1 was read as TDP1 cell CPT 23µM* and DT40 TDP1 no CPT 13µM*.
Screening Cc1cccc(-c2cc(C(=O)Nc3c(C)n(C)n(-c4ccccc4)c3=O)c3ccccc3n2)c1 returned MCF10A rereplic inconclusive, TDP1 cell CPT 26µM*, SW480 rerep 9%, BCR signal inh -5%, IL-1B inflam inh -5 and DT40 TDP1 no CPT 15µM*.
`CCCn1c(=N)c(C(=O)NCC2CCCO2)cc2c(=O)n3cccc(C)c3nc21` (centres undefined) gave MCF10A rereplic 12µM*, TDP1 cell CPT inconclusive, SW480 rerep inconclusive, BCR signal inh 3%, IL-1B inflam inh inconclusive and DT40 TDP1 no CPT inconclusive.
Screening CC(=O)c1cccc(-n2c(=O)c3c4c(sc3n(CC(=O)c3ccc(Cl)cc3)c2=O)CN(C(C)=O)CC4)c1 returned TDP1 cell CPT -1% and DT40 TDP1 no CPT -5%.
For CC(C)NC(=O)C1(C)CSCC(=O)N1Cc1ccco1 (centres undefined) the results were TDP1 cell CPT 26%, IL-1B inflam inh 25 and DT40 TDP1 no CPT 11%.
COc1ccc(NCc2cc3cc(OC)ccc3[nH]c2=O)cc1 was read as MCF10A rereplic -7%, TDP1 cell CPT 8.2µM*, SW480 rerep 26%, BCR signal inh -1%, IL-1B inflam inh -11 and DT40 TDP1 no CPT 23µM*.
COc1ccc(-c2cc3nc(C4CCN(C(=O)OC(C)(C)C)CC4)c(C(=O)O)cn3n2)cc1 was read as MCF10A rereplic 9%, TDP1 cell CPT inconclusive, SW480 rerep -3%, BCR signal inh inconclusive, IL-1B inflam inh -14 and DT40 TDP1 no CPT inconclusive.
`O=C(NCCc1cccc(Cl)c1)c1ccc(OC2CCN(Cc3ccccn3)CC2)cc1` gave MCF10A rereplic 9%, TDP1 cell CPT 29µM*, SW480 rerep 5%, BCR signal inh -6%, IL-1B inflam inh inconclusive and DT40 TDP1 no CPT 16µM*.
Cn1c(=O)n(C)c2cc(N3CCCCC3)c(NC(=O)c3c(F)cccc3F)cc21 was read as TDP1 cell CPT 13µM* and DT40 TDP1 no CPT 26µM*.
`Cn1ncc2c(Nc3cccc([N+](=O)[O-])c3)ncnc21` gave MCF10A rereplic 10%, TDP1 cell CPT -19%, SW480 rerep inconclusive, BCR signal inh -5%, IL-1B inflam inh -1 and DT40 TDP1 no CPT inconclusive.
Screening CCOC(=O)CSc1nc2ccccc2c(=O)n1-c1cccc(C)c1 returned TDP1 cell CPT -23% and DT40 TDP1 no CPT inconclusive.
For COCC(=O)Nc1c(C(=O)Nc2ccc3c(c2)OCO3)oc2ccccc12 the results were MCF10A rereplic inconclusive, TDP1 cell CPT inconclusive, SW480 rerep inconclusive, BCR signal inh 7%, IL-1B inflam inh 30 and DT40 TDP1 no CPT inconclusive.
For CSC(=Nc1ccccc1)C(C#N)c1nc2ccccc2[nH]1 (centres undefined) the results were MCF10A rereplic -1%, TDP1 cell CPT -4%, SW480 rerep -23%, BCR signal inh 7%, IL-1B inflam inh 5 and DT40 TDP1 no CPT -12%.
For Cc1ccc(CNc2nc3ccccc3n3nnnc23)cc1 the results were MCF10A rereplic -10%, TDP1 cell CPT -23%, SW480 rerep -1%, BCR signal inh inconclusive, IL-1B inflam inh 16 and DT40 TDP1 no CPT -22%.
`CC(C)=CCN1CCN(Cc2cccn2-c2ccccn2)CC1CCO` (centres undefined) gave MCF10A rereplic -1%, TDP1 cell CPT 3%, SW480 rerep -6%, BCR signal inh 0%, IL-1B inflam inh -13 and DT40 TDP1 no CPT -17%.
